# In PubChem BioAssay AID651820 (National Center for Advancing Translational Sciences (NCATS), 2012):
# The whole screen tested about 340,000 compounds, of which about 12,000 (3.5%) were called active. Entries that show only a call come without a potency. Roughly 18% stayed inconclusive and do not appear here. For the sample, actives were picked, then their nearest neighbours and some compounds at random. Unmarked numbers belong to inactive results. Calls come from the whole dose curve; as a rule, active = well fitted inhibition curve with a large enough effect; inconclusive = small, poorly fitted or top-dose-only effect, or another doubt; inactive = no such curve, though single readings can be large or run the other way.
# Assay: qHTS Assay for Inhibitors of Hepatitis C Virus (HCV)
# Conditions: Huh7.5.1 HCVcc-Cre infection, luciferase reporter, 44 h; series mostly up to 41.8 µM
# Outline: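 Whole-lifecycle infectious HCVcc-Cre system; cells 1,000/well, compound then virus (~0.5 moi) added 4 h after plating, 44 h culture. Luciferase read 15 sec following 15 min substrate incubation, room temp.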
# Potency is the fitted concentration of half-maximal effect.
Compound,Potency,"activity change, negative = inhibition"
O=C(c1ccc(Cl)cc1)c1ccc(OCC(O)CN2CCCCC2)cc1 (stereo not drawn),14.1 µM (active),
Nc1c(C(=O)OCC(=O)Nc2ccc(OC(F)F)cc2)[nH]c(=O)[nH]c1=O,inactive,
CCSc1nc2sc3c(c2c(=O)n1-c1ccc(C)cc1)CCN(C)C3,inactive,
O=C(Nc1ccc(NC(=O)c2ccc3c(c2)OCO3)cc1)c1cccc(Cl)c1,inactive,
OC(Cn1c2ccccc2c2ccccc21)C[n+]1ccccc1 (stereo not drawn),inactive,
CCOc1ccccc1-c1cc(C(=O)N/N=C(\C)c2cccnc2)c2ccccc2n1,inactive,
CNC(=O)NC(=O)C(C)N1CCN(C/C=C/c2ccccc2)CC1 (stereo not drawn),inactive,
Cc1ccc(Cn2c(NC(=O)c3ccco3)nc3ccccc32)cc1,inactive,
CCN1C[C@@H]2[C@@H]3C(=O)N(Cc4ccccc4)C(=O)[C@@H]3[C@](C)(C1=O)N2C(=O)c1ccc(C(C)(C)C)cc1,inactive,
CCCCNC(=O)N(O)C1N(/N=C/c2ccc(N(C)C)cc2)C(=S)SC1(C)C (stereo not drawn),inactive,
Cc1nc(Nc2ccc3c(c2)OCCO3)c2nnn(Cc3ccccc3Cl)c2n1,10 µM (active),
CC1CCCCC1NC(=O)c1cc(=O)[nH]c2ccccc12 (stereo not drawn),inactive,
O=C(NCCS(=O)(=O)NCc1ccc(F)cc1)c1ccccc1,,-2.73% [at 8.37 µM]
Cc1nnc(N/N=C/c2ccccn2)[nH]c1=O,3.55 µM (active),
COc1ccccc1CCNC(=O)C(=O)NCCC1CCCCN1S(=O)(=O)c1cccs1 (stereo not drawn),35.5 µM (active),
CCOC(=O)[C@H]1[C@H]2COc3ccc(OC)cc3[C@@H]2N2C(=O)c3ccc(F)cc3NC(=O)[C@@]12C,inactive,
COc1ccc(OC)c(-c2csc(NC(=O)C3=NNC(=O)CC3)n2)c1,0.891 µM (active),
Cc1ccc(C)c(NC(=O)CN(C)C(=O)c2ccc3ncsc3c2)c1,inactive,
COc1ccccc1-n1cnc2cc(C(=O)NCC3CCCO3)ccc21 (stereo not drawn),inactive,
O=C(O)c1ccc(S(=O)(=O)c2ccccc2)s1,inactive,
O=C(O)c1ccc(Cn2cnc3c(=S)nc[nH]c32)cc1,inactive,
CCOc1ccc(S(=O)(=O)NCCC(=O)NCC(C)(C)N2CCOCC2)cc1,inactive,
CCn1c(SCC(=O)Nc2ccc(Br)cc2)nc2sc3c(c2c1=O)CCN(C)C3,4.47 µM (active),
COc1ccc(-c2c(C)cc3oc(=O)cc(-c4ccccc4)c3c2C)cc1C=O,inactive,
CCC(=O)N(CCc1ccccc1)Cc1cc2cc(C)ccc2[nH]c1=O,inactive,
C[C@@H]1NS(=O)(=O)c2cc(Cl)ccc2O[C@@H]1c1ccccc1,inactive,
O=C(NNC(=S)NCc1ccccc1)c1ccc(OC(F)F)cc1,inactive,
COc1ccc(NS(=O)(=O)c2ccc(N3CCOCC3)c(NC(=O)/C=C/C(=O)O)c2)cc1,inactive,
